# Assay outcomes: PubChem BioAssay, National Center for Advancing Translational Sciences (NCATS)
# HP1b chromo inh: HTS for Inhibitors of HP1-beta Chromodomain Interactions with Methylated Histone Tails; Chromobox protein homolog 1 (Homo sapiens), P83916; AlphaScreen HP1-beta / biotin-H3K9me3 peptide binding; Potency, µM (series often up to 114 µM), most hits filed as inhibitors; 390,000 tested, 0.56% active; AID 540317, 2011; note: nearly all actives have a fitted effect of over 70% in size
#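 AlphaScreen: HP1-beta (50 nM) preformed 30 min with biotin-H3(1-18)K9me3 peptide (50 nM) in PBS pH 7.4, 0.01% Tween-20. Compound added for 30 min at RT, then streptavidin donor/nickel chelate acceptor beads (10 ug/mL) for 30 min.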
# BAZ2B inh: qHTS Assay for Inhibitors of BAZ2B; AlphaScreen BAZ2B-H3K14Ac peptide displacement; 360,000 tested, 4.4% active; Potency, µM (series often up to 114 µM), usual class: inhibitors; Bromodomain adjacent to zinc finger domain protein 2B (Homo sapiens), Q9UIF8; note: nearly all actives have a fitted effect of over 60% in size
#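 Multi-concentration screen (max 110 uM) measuring displacement of acetylated histone H3 peptide from BAZ2B by AlphaScreen, using 50 nM protein, 50 nM peptide and 10 ug/mL streptavidin donor plus Ni-chelate acceptor beads.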
# JMJD2A Tudor inh: qHTS Assay for Inhibitors of JMJD2A-Tudor Domain; Lysine-specific demethylase 4A (Homo sapiens), O75164; AlphaScreen JMJD2A-Tudor / H3K4me3 peptide binding; Potency, µM (series often up to 114 µM), hits mostly inhibitors; 390,000 tested, 4.4% active; AID 504339, 2011; note: nearly all actives have a fitted effect of over 50% in size
# 12-LOX inh: Primary qHTS assay for inhibitors of human arachidonate 12S-lipoxygenase (ALOX12): Round 2; 580,000 tested, 1.1% active; Potency, µM (doses to about 108 µM), usual class: inhibitors; purified 12hLO, xylenol orange hydroperoxide absorbance
#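 Purified human 12hLO (150 nM final) in 25 mM Hepes, 0.01% Triton X-100, pH 7.0 was preincubated 15 min at room temperature with compound. Then 40 uM arachidonic acid was added, 30 min. Hydroperoxide was read by Fe-XO absorbance ratio 573/405 nm.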
# G9a inh: qHTS Assay for Inhibitors of Histone Lysine Methyltransferase G9a; G9a H3K9 monomethylation, AlphaScreen, 2 h; AID 504332, 2011; Potency, µM (doses to about 102 µM), usual class: inhibitors; 350,000 tested, 8.8% active; note: nearly all actives have a fitted effect of over 75% in size
#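 G9a (20 nM) preincubated 15 min RT with compounds, then 500 nM biotinylated H3K9 peptide and 20 uM SAM added; 2 h RT reaction. Monomethyl-H3K9 product detected by AlphaScreen with anti-H3K9me1 antibody, streptavidin donor and anti-rabbit IgG acceptor beads.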
# PLK1 PBD inh: qHTS for Inhibitors of PLK1-PDB (polo-like kinase 1 - polo-box domain): Primary Screen | Potency, µM, usual class: inhibitors | Plk1 PBD binding of FITC phosphopeptide, fluorescence polarization | 360,000 tested, 2.8% active | AID 720504, 2013; note: series mostly up to about 57 µM; nearly all actives have a fitted effect of over 65% in size
# Hits are given with their value; i = inactive; ? = inconclusive; nt = not tested or not shown; [ ] = another dose, or the depositor's remark. Shown are actives, neighbours in structure and some others; about 9% of the full set was active somewhere. Calls come from the whole dose curve; as a rule, active = well fitted curve in the direction sought with a large enough effect; inconclusive = small, poorly fitted or top-dose-only effect, or another doubt; inactive = no such curve, though single readings can be large; an effect the other way counts as inactive or inconclusive.
SMILES,HP1b chromo inh,BAZ2B inh,JMJD2A Tudor inh,12-LOX inh,G9a inh,PLK1 PBD inh
COc1ccc(NS(=O)(=O)NC(=O)c2c(C)n(C)c3ccccc23)cc1,i,i,i,i,39.8µM,i
Cc1cccn(Cc2c(Cl)cccc2Cl)c1=O,i,nt,i,i,nt,i
Cc1ccc(C2/C(=C(/O)c3ccccc3)C(=O)C(=O)N2CCN2CCOCC2)o1 (stereo not drawn),i,i,i,i,?,i
Cc1ccc(C(C2=C(O)CC(C)(C)CC2=O)C2C(=O)CC(C)(C)CC2=O)o1 (stereo not drawn),i,i,i,?,25µM,6µM
CCOC(=O)c1c(-c2ccc(OCC)cc2)csc1NC(=O)CCN1C(=O)c2ccccc2C1=O,nt,i,nt,nt,i,nt
COc1ccc(NS(=O)(=O)c2ccc3[nH]c4c(c3c2)CCCC4)cc1OC,?,?,44.7µM,?,11.2µM,nt
C#CCOCCOCCOCCNc1nc(N2CCN(C(=O)[C@H](CCCCN)n3cc([C@@H](N)C(C)CC)nn3)CC2)nc(N2CCN(C(=O)[C@H](Cc3ccc(O)cc3)n3cc([C@@H](N)CC(C)C)nn3)CC2)n1 (stereo partly drawn),i,79.4µM,?,i,?,i
COCCOC(=O)c1[nH]c2c(c1C)C(=O)CC(c1ccccc1)C2 (stereo not drawn),i,i,i,nt,i,i
CCn1c(COc2cccc3cccnc23)nnc1SCC(=O)O,i,i,i,?,?,i
O=C(CCN1C(=O)c2ccccc2C1=O)NCc1cccc(Cl)c1,i,i,i,i,i,i
CN(C)c1ccc(/C=C(\NC(=O)c2ccccc2)C(=O)NCCN2CCOCC2)cc1,i,i,i,i,70.8µM,i
CCCc1nc2c(C)cc(C)cc2c(N)c1CC,i,i,4.5µM,?,?,i
S=C(NC1CCCCC1)N1CCn2cccc2C1c1cccnc1 (stereo not drawn),i,?,i,i,71µM,i
O=C(NC1CCCC1)c1c(O)nc2sccn2c1=O,i,i,i,i,?,i
C/C(=N\Nc1ccc(Cl)cc1)c1ccccn1,i,?,?,?,3.55µM,i
Cc1ccccc1Nc1cc(C(=O)NCC2CCCO2)c2ccccc2n1 (stereo not drawn),i,i,i[11.4 µM],i,i,11µM
NS(=O)(=O)c1ccc(N/N=C/C2CCCCC2)c([N+](=O)[O-])c1,nt,nt,nt,i,nt,nt
CCN(Cc1ccccc1)C(=O)c1cccs1,nt,nt,nt,i,nt,i
Cc1cc(N2CCCC2)ccc1NC(=O)COc1ccccc1,i,i,?,?,7.08µM,i
Cc1ccc(C)c(-n2[nH]c3c4c(ccc3c2=O)C(=O)c2ccccc2C4=O)c1,50.1µM,44.7µM,?,i,i,i
CCCC1(CO)CCCN(C(=O)CCn2ccc(=O)[nH]c2=O)C1 (stereo not drawn),nt,nt,nt,i,nt,nt
CC(Sc1nnc(-c2ccco2)o1)C(=O)NCCC1=CCCCC1 (stereo not drawn),i,i,i,i,50.1µM,i
CCn1c(SCC(=O)O)nc2sc3c(c2c1=O)CCC3,i,56.2µM,?,i,44.7µM,?
CC(=O)Nc1ccc(N2Cc3ccccc3C2)cc1,i,79.4µM,i,?,nt,i
CC(=O)N1N=C(c2ccco2)CC1c1cccs1 (stereo not drawn),i,i,i,i,?,i
SMILES,HP1b chromo inh,BAZ2B inh,JMJD2A Tudor inh,12-LOX inh,G9a inh,PLK1 PBD inh
Cc1cc(OC(C)C(=O)N(Cc2ccc(N(C)C)cc2)Cc2ccco2)ccc1Cl (stereo not drawn),i,13µM,14µM,i,13µM,nt
Cc1[nH]c(=S)sc1Cc1ccc(F)cc1,i,i,40µM,?,2µM,?
CC(=O)c1cccc(Nc2ccc(-c3ccccc3F)nn2)c1,i,i,i,i,i,i
CC1CCC(C(C)C)C(OCC(O)CN2CCCC(C)C2)C1 (stereo not drawn),i,i,i,i,i,i
O=C(NC(=S)N1CCCC1)c1cccc([N+](=O)[O-])c1,i,i,i,i,79µM,i
COC(=O)c1c(-c2cccnc2)csc1NC(=O)c1cc(C)on1,i,i,i,?,?,6.7µM
Cc1cc(C)[n+]2[nH]c(N)c(N=Nc3ccccc3)c2n1,i,?,i,?,?,i
